# p53 PUMA act – mutant p53 pathway reactivation. SW480 PUMA-promoter luciferase. activation, % at 9.98 µM. hit rate 1.5% among 28,000. AID 624151; in the data active = activation above about 52%; inconclusive = no clear call, values can overlap the other calls
# MITF inh – inhibitors of MITF; AID 2240; inhibition, % (concentration not given with the values); TRPM1 promoter luciferase, luminescence, 24 h; hit rate 0.28% among 37,000; in the data active = inhibition above about 85%; inconclusive = no clear call, values can overlap the other calls; inactive = below about 68%;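 also: human melanocyte line stably carrying TRPM1 promoter luciferase reporter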
# NOMO-1 viab – STK33 inhibitor candidate reducing NOMO-1 cell viability; NOMO-1 AML viability, CellTiter-Glo luminescence, 72 h; inhibition, % (concentration not given with the values); hit rate 7.5% among 37,000; in the data active = inhibition above about 80%; inconclusive = no clear call, values can overlap the other calls
# STK33 kin inh – inhibitors of human STK33 kinase; inhibition, % at 12.5 µM; ADP-Glo luminescence, MBP substrate; hit rate 0.44% among 27,000; AID 2322; in the data active = inhibition above about 20%; inconclusive = no clear call, values can overlap the other calls
# Target sequence (Q9BYT3 whole entry, looked up): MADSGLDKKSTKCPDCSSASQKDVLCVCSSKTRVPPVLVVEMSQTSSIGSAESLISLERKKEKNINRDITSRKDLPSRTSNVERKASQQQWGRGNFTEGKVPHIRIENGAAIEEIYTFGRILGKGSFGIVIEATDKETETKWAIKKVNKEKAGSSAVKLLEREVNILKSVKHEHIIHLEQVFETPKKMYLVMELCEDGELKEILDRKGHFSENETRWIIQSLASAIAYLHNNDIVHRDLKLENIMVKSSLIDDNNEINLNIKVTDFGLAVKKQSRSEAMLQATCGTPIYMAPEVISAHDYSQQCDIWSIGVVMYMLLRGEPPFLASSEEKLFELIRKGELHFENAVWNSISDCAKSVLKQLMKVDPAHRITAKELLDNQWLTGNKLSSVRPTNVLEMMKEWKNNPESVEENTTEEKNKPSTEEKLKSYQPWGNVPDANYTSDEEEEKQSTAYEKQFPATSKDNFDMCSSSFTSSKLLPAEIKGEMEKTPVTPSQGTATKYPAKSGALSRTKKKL
# * hit, by the source's call; ? = inconclusive; / = not tested or not shown. Only a selection was taken, and hits are over-represented in it overall.
SMILES,p53 PUMA act,MITF inh,NOMO-1 viab,STK33 kin inh
CC(C)NC(=O)Nc1ccc2c(c1)CC(=O)N([C@H](C)CO)C[C@H](C)[C@H](CN(C)Cc1ccc(C(=O)Nc3ccccc3N)cc1)O2,/,24,126*,/
CS(=O)(=O)N(CC(=O)Nc1ccc2ccccc2c1)c1ccc(F)cc1,13,-7,41,0
c1ccc(OCCCc2nc(-c3ccccn3)no2)cc1,69*,-81,-3,1
CCC1(C)Cc2c(sc3nc(SC)nc(SCC(=O)Nc4cccc(Cl)c4)c23)CO1 (configuration not stated),11,6,27,6
Cc1ccc([N+](=O)[O-])cc1N(CC(=O)Nc1ccc(I)cc1)S(C)(=O)=O,-87,10,121*,0
C[C@H]1CN([C@@H](C)CO)C(=O)c2cc(NS(=O)(=O)c3ccccc3)ccc2O[C@@H]1CN(C)Cc1ccc(-c2ccccc2)cc1,/,14,87*,2
Cc1ccc(N(CC(=O)Nc2ccc(F)c(Cl)c2)S(C)(=O)=O)cc1,-15,-10,-12,2
C=CCN1C(=O)/C(=C/c2cn(C(C)CC)c3ccccc23)C(=O)NC1=S (configuration not stated),/,5,132*,/
COC(=O)c1ccccc1NC(=O)Cn1nnc(-c2ccc(SC)cc2)n1,11,-4,5,1
C[C@H](CO)N1C[C@H](C)[C@@H](CN(C)Cc2ccc(C(F)(F)F)cc2)Oc2c(NC(=O)C3CCCCC3)cccc2C1=O,/,43,99*,/
COc1ccc(NC(=O)Nc2cccc3c2O[C@@H](CN(C)Cc2ccccc2)[C@H](C)CN([C@@H](C)CO)C3=O)cc1,/,18,93*,/
Cc1ccc(Nc2nc(N)nc(CN3CCN(C(c4ccccc4)c4ccccc4)CC3)n2)cc1,-3,47,89*,6
C[C@H](CO)N1C[C@H](C)[C@@H](CN(C)S(=O)(=O)c2ccc(Cl)cc2)Oc2c(NC(=O)CCCCCC(=O)Nc3ccccc3N)cccc2C1=O,/,16,88*,/
CCN1C(=O)c2cccc3c(S(=O)(=O)Nc4ccccc4)ccc1c23,/,24,105*,/
COc1cc2cc(C)nc(Cc3cccc4ccccc34)c2cc1OC,/,18,86*,/
COc1ccc(S(=O)(=O)N(C)C[C@@H]2Oc3ccc(NC(=O)Nc4ccc(C(F)(F)F)cc4)cc3C(=O)N([C@H](C)CO)C[C@@H]2C)cc1,-21,39,105*,-5
NC[C@@H]1O[C@H](c2ccccc2)Cc2c1ccc(O)c2O,-12,13,112*,0
Cc1ccc(C(O)(CO)CO)c(O)c1,18,/,/,-2
Cc1cccc(NC(c2ccc([N+](=O)[O-])cc2)c2ccc3ccc(C)nc3c2O)n1 (configuration not stated),-42,44,112*,1
O=C(CSc1ncccn1)Nc1ccc(Cl)cc1Cl,134*,-85,16,2
O=C(CSc1nnc(-c2ccc(Br)cc2)o1)c1ccc([N+](=O)[O-])cc1,-58,6,17,-5
C[C@@H]1CN([C@@H](C)CO)C(=O)c2cccc(N(C)C)c2O[C@H]1CN(C)Cc1ccc(Cl)c(Cl)c1,-10,9,97*,/
CCOC(=O)c1c(NC(=O)COc2cccc(Cl)c2)sc(C)c1C,7,0,56,-4
S=C(NCC1CCCO1)Nc1cnn(Cc2ccc(Cl)cc2)c1 (configuration not stated),-3,-5,3,1
C[C@@H]1CN([C@@H](C)CO)C(=O)c2cccc(NC(=O)Nc3ccc(F)cc3)c2O[C@H]1CN(C)Cc1ccc(C(F)(F)F)cc1,-25,46,103*,/
SMILES,p53 PUMA act,MITF inh,NOMO-1 viab,STK33 kin inh
Nc1nc(N(Cc2ccccc2)Cc2ccccc2)nc(C(F)(F)F)n1,/,20,120*,/
C[C@H]1CN([C@@H](C)CO)C(=O)Cc2cc(NC(=O)NC3CCCCC3)ccc2O[C@H]1CN(C)Cc1ccc(-c2ccccc2)cc1,/,25,114*,6
Cn1cnc([N+](=O)[O-])c1Sc1ncnc2nc[nH]c12,-8,23,119*,-1
C[C@@H]1CN([C@H](C)CO)C(=O)Cc2cc(NS(=O)(=O)c3ccc(Cl)cc3)ccc2O[C@@H]1CN(C)Cc1ccc(Oc2ccccc2)cc1,/,-5,82*,2
C[C@@H]1CN([C@H](C)CO)C(=O)c2cccc(NC(=O)CCCCCC(=O)Nc3ccccc3N)c2O[C@@H]1CN(C)Cc1ccncc1,/,-21,17,/
COc1ccc(NC(=O)Nc2cccc3c2O[C@H](CN(C)Cc2ccc(Oc4ccccc4)cc2)[C@H](C)CN([C@@H](C)CO)C3=O)cc1,/,2,113*,/
COc1ccc(Cl)cc1N(CC(=O)Nc1ccccc1Br)S(C)(=O)=O,1,/,/,3
CCN1C(=O)c2cccc3c(S(=O)(=O)N4CCCC4C(=O)O)ccc1c23 (configuration not stated),-3,-24,-8,0
CCOC(=O)c1c(NC(=O)C2CC(c3cccc(Br)c3)=NO2)sc(C(=O)OC)c1C (configuration not stated),-6,-12,6,4
COc1ccccc1NC(=O)CSc1nc2ccc(NC(=O)c3ccccc3OC)cc2s1,15,-7,6,4
COc1ccc(C(=C2C(=O)Nc3ccccc32)c2ccc(OC)cc2)cc1,-16,9,15,3
CC(=O)N1N=C2c3ccccc3CCC2C1c1cccs1 (configuration not stated),/,27,-7,/
COc1ccc(CN(C)C[C@H]2Oc3ccc(NC(=O)Nc4ccc(C(F)(F)F)cc4)cc3C(=O)N([C@H](C)CO)C[C@@H]2C)cc1,-10,-9,104*,/
COc1ccc(C(=O)Nc2ccc(C(O)(C(F)(F)F)C(F)(F)F)cc2)cc1,/,7,110*,-1
O=C(Cn1cnc2sc(-c3ccccc3)cc2c1=O)NCc1ccco1,-21,-8,116*,5
CCOc1ccc(NC(=O)C(C)n2nc([N+](=O)[O-])c(Br)c2C)cc1 (configuration not stated),4,-12,21,-3
COC(=O)C1=C(N)Oc2cc(C)n(Cc3ccccc3)c(=O)c2C1c1ccncc1 (configuration not stated),/,4,7,/

# Screening results: PubChem, Broad Institute
